# Measurements: PubChem BioAssay (NCATS)
# Where a SMILES comes first, the peptide text is derived from it. The star is where a group is joined. AMC = Cc1cc(=O)oc2cc(N*)ccc12; Cbz = O=C(OCc1ccccc1)*
# Columns and labels:
# Assay in all cases: Confirmatory Screen for Target Class Profiling of Small Molecule Inhibitors of Methyltransferases (AID 1745852); as to activity change, negative = inhibition: % is scaled to controls: 0 for no effect and ±100 for the full control effect
# [1] = target: Catechol O-methyltransferase (Homo sapiens) (UniProt P21964); details: MTase-Glo luminescence, SAH detection, recombinant enzyme; measured here: COMT max response; stronger effect = lower value
# Sequence of Catechol O-methyltransferase (Homo sapiens) (P21964 whole entry, looked up): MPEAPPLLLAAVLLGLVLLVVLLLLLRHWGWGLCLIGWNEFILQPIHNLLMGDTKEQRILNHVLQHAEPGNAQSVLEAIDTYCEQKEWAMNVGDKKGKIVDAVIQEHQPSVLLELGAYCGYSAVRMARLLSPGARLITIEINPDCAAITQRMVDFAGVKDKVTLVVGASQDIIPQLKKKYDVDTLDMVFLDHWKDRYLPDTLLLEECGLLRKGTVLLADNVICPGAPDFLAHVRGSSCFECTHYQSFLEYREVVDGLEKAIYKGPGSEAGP
# [2] = target: Guanidinoacetate N-methyltransferase (Homo sapiens) (UniProt Q14353); details: MTase-Glo luminescence, SAH detection, recombinant enzyme; activity change, negative = inhibition: at 57.3 µM (top of the series) unless noted
# [3] = target: Nicotinamide N-methyltransferase (Homo sapiens) (UniProt P40261); details: MTase-Glo luminescence, SAH detection, recombinant enzyme; measured here: NNMT max response; stronger effect = lower value
# Sequence of Nicotinamide N-methyltransferase (Homo sapiens) (P40261 whole entry, looked up): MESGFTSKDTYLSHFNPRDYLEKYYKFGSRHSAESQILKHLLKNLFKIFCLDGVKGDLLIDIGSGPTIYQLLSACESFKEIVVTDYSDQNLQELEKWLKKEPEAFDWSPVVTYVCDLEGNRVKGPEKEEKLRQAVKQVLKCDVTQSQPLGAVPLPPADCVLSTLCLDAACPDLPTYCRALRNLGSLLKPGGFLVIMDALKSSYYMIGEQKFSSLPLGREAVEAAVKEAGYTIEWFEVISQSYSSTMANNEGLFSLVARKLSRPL
# [4] = target: Phenylethanolamine N-methyltransferase (Homo sapiens) (UniProt P11086); details: MTase-Glo luminescence, SAH detection, recombinant enzyme; measured here: PNMT max response; stronger effect = lower value
# Sequence of Phenylethanolamine N-methyltransferase (Homo sapiens) (P11086 whole entry, looked up): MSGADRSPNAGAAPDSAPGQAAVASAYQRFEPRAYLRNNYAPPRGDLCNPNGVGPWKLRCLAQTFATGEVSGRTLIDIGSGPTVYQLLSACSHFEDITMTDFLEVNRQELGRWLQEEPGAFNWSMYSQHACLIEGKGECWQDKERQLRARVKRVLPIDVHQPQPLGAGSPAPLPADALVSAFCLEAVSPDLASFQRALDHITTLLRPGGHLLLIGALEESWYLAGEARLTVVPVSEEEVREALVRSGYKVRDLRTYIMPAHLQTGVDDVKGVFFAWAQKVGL
smiles,measurement,setting,value
CC(C)c1cc2c(c(O)c1O)[C@@]13CCCC(C)(C)C1[C@@H](O)[C@@H]2OC3=O (stereo not given in full),activity,[1],-82.4%
same,"activity change, negative = inhibition",[2],-4.37%
same,activity,[3],-4.78%
same,activity,[4],-0.254%
CC(=O)OC1CC(=O)C2(C)C3CC4=C(OC(C)CC4=O)OC3(C)CCC2C1(C)C (stereo not given),activity,[1],-40.9%
same,"activity change, negative = inhibition",[2],0.0637% [at 29.8 µM]
same,activity,[3],-81.2%
same,activity,[4],0.0652%
Cc1cc(=O)oc2cc(NC(=O)[C@H](CCC(=O)O)NC(=O)[C@H](CC(C)C)NC(=O)[C@H](CC(C)C)NC(=O)OCc3ccccc3)ccc12 (Cbz-Leu-Leu-Glu-{AMC}),activity,[1],-1.08%
same,"activity change, negative = inhibition",[2],0%
same,activity,[3],-71.3%
same,activity,[4],-1.44%
COCc1c(O)c(C(=O)O)c(C)c2c1OC(=O)c1c(C)cc(O)c(CO)c1O2,activity,[1],-62.5%
same,"activity change, negative = inhibition",[2],-4.52%
same,activity,[3],-3.54%
same,activity,[4],-4.35%
C=C[C@H]1[C@H](O[C@@H]2O[C@H](CO)[C@@H](O)[C@H](O)[C@H]2O)OC=C(C(=O)OC)[C@H]1CCO,activity,[1],-72.1%
same,"activity change, negative = inhibition",[2],-3.63%
same,activity,[3],-12.2%
same,activity,[4],-3.1%
O=C(O)Cn1nnc(-c2ccc(CN(CCCCOc3ccc(CN4CCCC4)cc3)CCc3ccccc3)cc2)n1,activity,[1],-3.03%
same,"activity change, negative = inhibition",[2],0%
same,activity,[3],-1.13%
same,activity,[4],0.559%
C=CC(C)(O)CC/C=C(\C)COC1O[C@H](CO)[C@@H](O)[C@H](O)[C@H]1O (stereo not given in full),activity,[1],-76.9%
same,"activity change, negative = inhibition",[2],-6.43%
same,activity,[3],-3.25%
same,activity,[4],-3.19%
CC(C)=C1CC2C(CCC2(C)O)C(C)(O)CC1=O (stereo not given),activity,[1],-78.9%
same,"activity change, negative = inhibition",[2],0%
same,activity,[3],3.19%
same,activity,[4],3.52%
O=C(COCC(=O)N1CCN(C(c2ccccc2)c2ccccc2)CC1)Nc1ccc(Cl)cc1C(=O)O,activity,[1],-5.29%
same,"activity change, negative = inhibition",[2],-4.07%
same,activity,[3],-44.4%
same,activity,[4],-8.81%
O=C(O)c1cccc(CN2C(=O)/C(=C(\c3ccccc3)c3ccc(Cl)cc3)c3ccccc32)c1,activity,[1],-6.02%
same,"activity change, negative = inhibition",[2],-1.74%
same,activity,[3],-41.9%
same,activity,[4],-8.16%
